# From PubChem BioAssay
# NOD2 RIPK2 PPI = NOD2-RIPK2 protein interaction inhibition; O43353; CHO BLA complementation NOD2-RIPK2, CCF4 ratio; inhibition, % at 4.98 µM; 360,000 tested, 0.38% active; in the data active = inhibition above about 21%;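 note: 0% = vehicle only and 100% = reference blocker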
# TLR4 MyD88 comp = blocks binding of human TLR4 to MyD88; O00206+Q99836; HeLa CL3-4 TLR4/MyD88 BLA complementation, FRET ratio; inhibition, % at 8.4 µM; 200,000 tested, 0.18% active; AID 861; in the data active = inhibition above about 25%;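 note: 0% = vehicle and 100% = reference inhibitor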
# PRMT1 inh = blocks human protein arginine methyltransferase 1 | inhibition, % at 2.79 µM | 370,000 tested, 1.3% active | AID 652257 | recombinant PRMT1, activity-based probe fluorescence polarization;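 active = inhibition above about 21% made by adding two undisclosed values, limit read from the data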
# TLR9-MyD88 block = blocks human TLR9 binding to MyD88 | CHO BLA complementation TLR9-MyD88, CCF4 FRET ratio | inhibition, % at 4.98 µM | 340,000 tested, 0.21% active | AID 504734;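 active = inhibition above the mean over all tested compounds plus 3 SD, cut at about 21% in these data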;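 note: 0% = DMSO only wells and 100% = clavulanate BLA inhibitor control wells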
# rCAG RNA binder = molecules binding r(CAG) RNA repeats; AID 651821; 370,000 tested, 1.3% active; inhibition, % at 3 µM; r(CAG) RNA repeat, TO-PRO-1 dye displacement fluorescence;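 active = inhibition above the plate cutoff, the mean of all test compounds on that plate plus 3 SD, cut at about 35% in these data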;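 note: 0% = DMSO alone and 100% = 100 µM mitoxantrone as full dye displacement; higher means more dye released from RNA so lower well fluorescence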
# ABHD5-PLIN5 inh = blocks binding of human ABHD5 to perilipin-5; inhibition, % at 4 µM; AID 602281; 360,000 tested, 0.78% active; Split G. princeps luciferase complementation, luminescence, 4 h; Q00G26+Q8WTS1;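 active = inhibition above the mean inhibition across every tested compound plus 3 SD, cut at about 22% in these data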;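 note: 0% = DMSO only wells and the 100% control is not disclosed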
# Target sequence (Q00G26 whole entry, looked up): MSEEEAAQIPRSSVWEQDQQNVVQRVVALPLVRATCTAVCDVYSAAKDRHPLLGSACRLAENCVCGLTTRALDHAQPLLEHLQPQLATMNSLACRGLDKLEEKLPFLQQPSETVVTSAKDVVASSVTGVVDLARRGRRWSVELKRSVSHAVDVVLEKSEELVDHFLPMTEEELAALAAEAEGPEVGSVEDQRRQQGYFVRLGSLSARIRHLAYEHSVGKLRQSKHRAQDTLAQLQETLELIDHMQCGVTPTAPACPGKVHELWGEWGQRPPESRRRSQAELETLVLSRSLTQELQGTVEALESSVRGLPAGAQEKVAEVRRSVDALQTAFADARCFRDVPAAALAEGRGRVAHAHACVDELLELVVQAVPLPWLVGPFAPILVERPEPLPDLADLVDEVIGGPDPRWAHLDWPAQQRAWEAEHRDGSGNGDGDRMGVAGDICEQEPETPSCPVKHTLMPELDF
# Target sequence (Q8WTS1 whole entry, looked up): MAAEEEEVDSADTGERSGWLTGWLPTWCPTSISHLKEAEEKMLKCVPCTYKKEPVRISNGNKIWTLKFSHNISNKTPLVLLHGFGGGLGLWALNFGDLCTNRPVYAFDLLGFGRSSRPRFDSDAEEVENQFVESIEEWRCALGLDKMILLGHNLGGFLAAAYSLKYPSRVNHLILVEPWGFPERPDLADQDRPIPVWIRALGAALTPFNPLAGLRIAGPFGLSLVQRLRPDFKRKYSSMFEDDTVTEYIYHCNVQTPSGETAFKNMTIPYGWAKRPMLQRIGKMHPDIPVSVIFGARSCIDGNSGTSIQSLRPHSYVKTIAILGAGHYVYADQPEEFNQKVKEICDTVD
# TLR4-MyD88 conf = TLR4-MyD88 interaction inhibition confirmed; inhibition, % at 8.4 µM; shares compounds with TLR4 MyD88 comp; HeLa CL3-4 BLA complementation, CCF4 FRET ratio; 350 tested, 50% active;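 active = mean inhibition across three repeat runs above about 25% carried over from the earlier screen, limit read from the data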;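 note: plate controls were DMSO only for no effect and clavulanic acid blocking BLA at full dose for full effect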
# BLA inh HeLa = counter-screen for TLR4-MyD88 inhibitors: beta-lactamase reporter inhibitors | shares compounds with TLR4 MyD88 comp | HeLa BLA reporter, CCF4 FRET ratio | inhibition, % at 8.4 µM | 350 tested, 63% active | AID 1237;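 active = mean inhibition over three repeats above about 26% taken from the earlier screen, limit read from the data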;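 note: HeLa cells stably expressing beta-lactamase reporter as counterscreen for TLR4-MyD88 inhibitors; 0% = DMSO and 100% = clavulanic acid full inhibition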
# TLR9-MyD88 cf = confirmation of human TLR9-MyD88 binding inhibitors; shares compounds with TLR9-MyD88 block; inhibition, % at 4.98 µM; CHO TLR9/MyD88 BLA complementation, CCF4 FRET ratio; 680 tested, 51% active;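 active = mean inhibition across three repeats above about 21% taken from the earlier screen, limit read from the data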;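 note: blue over green emission ratio reports constitutive TLR9 MyD88 association via BLA complementation; 0% = DMSO vehicle wells and 100% = clavulanate BLA inhibitor wells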
# BLA counter-1 = counter-screen for TLR9-MyD88 inhibitors: non-selective beta-lactamase inhibitors. CHO-BLA cells, CCF4 FRET ratio, BLA reporter. shares compounds with TLR9-MyD88 block. AID 540251. 680 tested, 7% active. inhibition, % at 4.98 µM;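 active = mean inhibition above a 50% cutoff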;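 note: counterscreen of TLR9-MyD88 hits on CMV-driven BLA in CHO-K1 cells; 0% = DMSO alone and 100% = clavulanate blocking BLA; higher means less blue over green ratio so more BLA blockade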
# TLR9 CHO cytotox = CHO cell toxicity counter-screen for TLR9-MyD88 inhibitors. shares compounds with TLR9-MyD88 block. TLR9-MyD88 CHO cells cytotoxicity, luminescence. inhibition, % at 4.98 µM. 680 tested, 39% active; in the data active = inhibition above about 11%
# NOD2-RIPK2 conf = NOD2-RIPK2 interaction inhibition confirmed; shares compounds with NOD2 RIPK2 PPI; CHO cells, NOD2-RIPK2 BLA complementation, CCF4 FRET; inhibition, % at 4.98 µM; 1,200 tested, 70% active; AID 624370;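 active = mean inhibition across replicates above a set limit taken from the earlier primary screen, cut at about 21% in these data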;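 note: 0% = DMSO-only wells and the high end = clavulanate BLA-blocked wells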
# BLA counter-2 = hits BLA reporter in NOD2-RIPK2 inhibitor counterscreen; shares compounds with NOD2 RIPK2 PPI; CHO BLA reporter, CCF4 FRET ratio; inhibition, % at 4.98 µM; 1,200 tested, 57% active; AID 624371;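 active = mean inhibition above the low-control mean inhibition plus three low-control SD, cut at about 11% in these data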;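 note: 0% = DMSO only wells and 100% = clavulanate high control wells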
# Starred values were filed as active, the others as inactive; / = no result shown. Only some compounds are listed: those with a hit (about 3.3% of all), similar ones and a draw of the others.
SMILES,NOD2 RIPK2 PPI,TLR4 MyD88 comp,PRMT1 inh,TLR9-MyD88 block,rCAG RNA binder,ABHD5-PLIN5 inh,TLR4-MyD88 conf,BLA inh HeLa,TLR9-MyD88 cf,BLA counter-1,TLR9 CHO cytotox,NOD2-RIPK2 conf,BLA counter-2
COc1cc2nc(/C=C/c3ccc(N(C)C)cc3)sc2cc1SC,41*,64*,-3,32*,-2,-3,65*,96*,53*,59*,1,78*,82*
CC(C)(C)c1ccc(C(=O)Nc2cccc3c(=O)[nH][nH]c(=O)c23)cc1,50*,29*,7,35*,8,0,28*,51*,18,22,3,42*,48*
Cn1c(-c2c(N)n(CCCc3ccccc3)c3nc4ccccc4nc23)nc2ccccc21,58*,48*,/,32*,/,-6,54*,86*,62*,63*,-2,79*,80*
CCN(CC)c1ccc2cc(-c3nc4ccccc4n3C)c(=O)oc2c1,44*,49*,5,33*,-22,2,58*,87*,41*,49,39*,69*,75*
Cc1ccc(C)c(NC(=O)CN(C)C(=O)c2ccccc2OCc2c(C)noc2C)c1,-2,/,-1,-8,-2,0,/,/,/,/,/,/,/
O=S(=O)(c1ccc(Br)c2nsnc12)N1CCOCC1,56*,56*,-2,27*,-1,0,54*,76*,14,9,14*,54*,20*
O=C(NC(=C(Cl)Cl)S(=O)(=O)c1ccc(Cl)cc1)c1ccccc1,-7,/,6,1,2,15,/,/,/,/,/,/,/
Cc1ccc(-n2ncc(Br)c(Br)c2=O)cc1,32*,27*,/,24*,/,3,22,8,27*,18,101*,45*,8
Cc1ccc(NC(=O)CCCN2C(=O)/C(=C/C=C/c3ccccc3)SC2=S)cc1,-9,2,-1,-10,9,4,/,/,/,/,/,/,/
CC(C)(C)c1cc(C2=CSC3=NCCN23)cc(C(C)(C)C)c1O,24*,/,/,21*,/,10,/,/,14,16,2,33*,17*
Cc1ccc(-n2c(SCC(=O)Nc3ccc4c(c3)OCO4)nnc2-c2cccs2)cc1,7,13,-1,0,4,6,/,/,/,/,/,/,/
Nc1cccc2c1C(=O)N(Cc1cccc(Cl)c1)C2=O,35*,20,11,21*,-4,-3,/,/,17,20,4,32*,45*
COc1ccc(S(=O)(=O)N2CCC(C(=O)NN3CCCCC3)CC2)cc1OC,-3,/,-1,1,0,-1,/,/,/,/,/,/,/
CCN(CC)c1ccc(-c2nc3cnccn3c2NC2CCCC2)cc1,22*,52*,1,36*,0,4,31*,61*,37*,40,1,56*,66*
O=C(c1nc2n(n1)C(c1ccc(Cl)cc1)C=C(c1ccccc1)N2)N1CCOCC1 (configuration not stated),48*,22,15,42*,-4,6,/,/,12,12,1,27*,21*
C=CCN1C(=O)c2cccc3c(N4CCCCC4)ccc(c23)C1=O,22*,51*,17,8,-22,-7,36*,61*,/,/,/,61*,64*
COc1ccc(-n2c(SCC(=O)Nc3ccc(C(=O)O)cc3)nnc2-c2cccs2)cc1,0,-12,1,-3,24,0,/,/,/,/,/,/,/
CC(=NNC(=S)N1CCN(c2ccccn2)CC1)c1nccs1,24*,/,/,37*,/,3,/,/,28*,18,97*,42*,18*
CCC(c1nnnn1Cc1ccco1)N(CCc1ccccc1)Cc1cc2cc(C)ccc2[nH]c1=O (configuration not stated),0,/,19,3,21,18,/,/,/,/,/,/,/
N#C/C(=C(/O)CN1CCCC1)c1nc(-c2ccccc2)cs1,0,/,3,-11,6,0,/,/,/,/,/,/,/
O=[N+]([O-])c1ccc(-c2nc(-c3cccs3)c(-c3cccs3)[nH]2)cc1,33*,28*,0,31*,27,3,23,49*,17,20,4,36*,37*
CC(C)C[C@@H](CN)NC(=O)c1nc[nH]c1C(=O)N[C@@H](C)C(=O)CNC[C@H](C)NC(=O)c1nc[nH]c1C(=O)N[C@@H](CC(=O)O)C(=O)O,6,/,8,-3,0,4,/,/,/,/,/,/,/
COc1ccc(Cn2cc3c(-c4ccc(F)cc4)nnc-3c3cc(OC)c(OC)cc32)cc1,63*,28*,-2,50*,19,10,25*,41*,31*,35,-1,66*,72*
CC(Nc1ccccc1N1CCCCC1)C(=O)N1CCc2ccccc21 (configuration not stated),1,-4,-3,-6,3,-1,/,/,/,/,/,/,/
CC(=O)c1cccc(NC(=O)Cc2cccs2)c1,-4,-1,3,7,18,-3,/,/,/,/,/,/,/
Cc1c(CCC(=O)O)c(=O)oc2cc(OCc3cccc(F)c3)ccc12,-4,/,2,-11,20,-8,/,/,/,/,/,/,/
COc1cc(/C=N/N=C2\CC3CCC2(C)C3(C)C)ccc1O (configuration not stated),2,8,-1,10,-8,-4,/,/,/,/,/,/,/
CSCC[C@@H](CO)NC(=O)[C@H]1O[C@@H](n2ccc(=O)[nH]c2=O)[C@H](O)[C@@H]1O,0,/,3,/,0,4,/,/,/,/,/,/,/
O=C1c2cccc3c(N4CCCCC4)ccc(c23)C(=O)N1c1cccc(O)c1,54*,50*,10,42*,-24,-1,35*,55*,35*,33,11*,61*,68*
